Reference: PubChem BioAssay (NCATS)
Records with an inconclusive call do not appear. A call without a number means that no potency is given here. Values without a mark were called inactive. Calls of active or inactive are those of the source. Calls come from the whole dose curve; as a rule, active = well fitted inhibition curve with a large enough effect; inconclusive = small, poorly fitted or top-dose-only effect; inactive = flat fitted curve, though single readings scatter.

Legend:
[1] = qHTS profiling for inhibitors of Plasmodium falciparum proliferation (AID 504749); note: nearly all actives have a fitted effect of over 60% in size; conditions: P. falciparum in erythrocytes, SYBR Green DNA, 72 h
Method in brief: (§1)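 Parasite proliferation within erythrocytes, 72 h exposure. Endpoint: SYBR Green I fluorescence after overnight lysis at room temperature. Controls: 0.29 uM artemisinin, DMSO.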

[2] = test system: 3D7; assay: as above; conditions: P. falciparum in erythrocytes, SYBR Green DNA, 72 h; series mostly up to 28.7 µM
Method in brief: as §1

[3] = test system: 7G8; assay: as above; conditions: P. falciparum in erythrocytes, SYBR Green DNA, 72 h; series mostly up to 28.7 µM
Method in brief: as §1

[4] = test system: AA1029; assay: as above; conditions: P. falciparum in erythrocytes, SYBR Green DNA, 72 h; series mostly up to 28.7 µM
Method in brief: as §1

[5] = test system: AS120; assay: as above; conditions: P. falciparum in erythrocytes, SYBR Green DNA, 72 h; series mostly up to 28.7 µM
Method in brief: as §1

[6] = test system: ATS189; assay: as above; conditions: P. falciparum in erythrocytes, SYBR Green DNA, 72 h; series mostly up to 28.7 µM
Method in brief: as §1

[7] = test system: ATS95; assay: as above; conditions: P. falciparum in erythrocytes, SYBR Green DNA, 72 h; series mostly up to 28.7 µM
Method in brief: as §1

[8] = test system: C2A; assay: as above; conditions: P. falciparum in erythrocytes, SYBR Green DNA, 72 h; series mostly up to 28.7 µM
Method in brief: as §1

[9] = test system: CP185; assay: as above; conditions: P. falciparum in erythrocytes, SYBR Green DNA, 72 h; series mostly up to 28.7 µM
Method in brief: as §1

[10] = at 28.7 µM (top of the series), parasite line A
[11] = at 28.7 µM (top of the series), parasite line B
[12] = at 12.8 µM (top of the series), parasite line A
[13] = at 12.8 µM (top of the series), parasite line B
Potency is the fitted concentration of half-maximal effect.

Compound | activity, negative = inhibition [1, 10] | activity, negative = inhibition [1, 11] | Potency [2] | Potency [3] | Potency [4] | Potency [5] | Potency [6] | Potency [7] | Potency [8] | Potency [9] | activity, negative = inhibition [1, 12] | activity, negative = inhibition [1, 13] | Potency ([1]; parasite line A) | Potency ([1]; parasite line B)
CCN(CC)CCNC(=O)c1cc(Br)c(N)cc1OC | 1.38% | 3.74% | inactive | inactive | inactive | inactive | inactive | inactive | inactive | inactive |  |  |  | 
CCNC(=O)NCc1cccc(Cl)c1 | 14.6% | 3.44% | inactive | inactive | inactive | inactive | inactive | inactive | inactive | inactive |  |  |  | 
O=C(Nc1ncc([N+](=O)[O-])s1)c1cccs1 | 5.2% | -2.66% | inactive | inactive | inactive | inactive | inactive | inactive | inactive | inactive |  |  |  | 
O=C(O)CCC(=O)Nc1ccc(S(=O)(=O)Nc2nccs2)cc1 |  |  | inactive | inactive | inactive | inactive | inactive | inactive | inactive | inactive | 14.2% | 11.7% |  | 
CC(=O)NCCCCCC(=O)O | 7.94% | 13.3% | inactive | inactive | inactive | inactive | inactive | inactive | inactive | inactive |  |  |  | 
CCCc1ncc(C[n+]2ccccc2C)c(N)n1 |  |  | inactive | inactive | inactive | inactive | inactive | inactive | inactive | inactive | 11.9% | 12% |  | 
Cc1cc(NS(=O)(=O)c2ccc(N)cc2)nc(C)n1 | 9.36% | 5.66% | inactive | inactive | inactive | inactive | inactive | inactive | inactive | inactive |  |  |  | 
CCCCCCCC/C=C\CCCCCCCCN | 9.32% | 3.75% | inactive | inactive | inactive | inactive | inactive | inactive | inactive | inactive |  |  |  | 
CCOc1ccccc1C(N)=O | -8% | 15.4% | inactive | inactive | inactive | inactive | inactive | inactive | inactive | inactive |  |  |  | 
COc1ccc(-c2cc(C(F)F)nn2-c2ccc(S(N)(=O)=O)cc2)cc1F | 1.08% | -0.185% | inactive | inactive | inactive | inactive | inactive | inactive | inactive | inactive |  |  |  | 
CCOc1ccccc1OCCN[C@H](C)Cc1ccc(OC)c(S(N)(=O)=O)c1 | 7.23% | 1.02% | inactive | inactive | inactive | inactive | inactive | inactive | inactive | inactive |  |  |  | 
Cc1cccc(C)c1NC(=O)CN1CCCC1 | -5.07% | 5.99% | inactive | inactive | inactive | inactive | inactive | inactive | inactive | inactive |  |  |  | 
CC(C)CCCC(C)N (stereo not given) | 13% | -1.67% | inactive | inactive | inactive | inactive | inactive | inactive | inactive | inactive |  |  |  | 
Cc1cccc(C)c1NC(=O)c1ccccc1C(=O)O | 19.5% | 8.59% | inactive | inactive | inactive | inactive | inactive | inactive | inactive | inactive |  |  |  | 
C#C[C@]1(O)CC[C@H]2[C@@H]3CCC4=Cc5oncc5C[C@]4(C)[C@H]3CC[C@@]21C | -28.2% | -11.7% | inactive | inactive | inactive | inactive | inactive | inactive | inactive | inactive |  |  |  | 
COc1cc(C(=O)NCc2ccc(OCCN(C)C)cc2)cc(OC)c1OC |  |  | inactive | inactive | inactive | inactive | inactive | inactive | inactive | inactive | -2.54% | -4.52% |  | 
O[C@@H](c1cc(C(F)(F)F)nc2c(C(F)(F)F)cccc12)[C@H]1CCCCN1 |  |  | 35.5 nM (active) | 7.9 nM (active) | 11.2 nM (active) | 20 nM (active) | 28.2 nM (active) | 28.2 nM (active) | 70.8 nM (active) | 79.4 nM (active) |  |  | 31.6 nM (active) | 12.6 nM (active)
Nc1nc(-c2ccccc2)c(Br)c(=O)[nH]1 | -7.1% | 1.53% | inactive | inactive | inactive | inactive | inactive | inactive | inactive | inactive |  |  |  | 
O=C1C(=O)c2ccccc2C(O)=C1C1CCC(c2ccc(Cl)cc2)CC1 (stereo not given) |  |  | 3.2 nM (active) | 1.1 nM (active) | 3.2 nM (active) | 4 nM (active) | 2.8 nM (active) | 4 nM (active) | 7.9 nM (active) | 3.5 nM (active) |  |  | 1.4 nM (active) | 3.2 nM (active)
